Reference: PubChem BioAssay (NCATS)
Results filed as inconclusive are left out. Activity calls are given as the source filed them. Calls follow the shape of the dose curve; as a rule, active = well fitted cell-killing curve with a large enough effect; inconclusive = small, poorly fitted or top-dose-only effect; inactive = flat fitted curve, though single readings scatter. *1 amine or outer side, *2 acyl side, *3 side chain or, on linkers, in order; H or OH if unused. Where a SMILES comes first, the peptide text is derived from it. Bridges are numbered along the chain shown (N, C = ends). [ ]: non-standard residue; d: D form. The star is where a group is joined. ξ: configuration not given here. X10 = NC1=NCCC(C(N[*:1])C(=O)[*:2])N1; ΔAla(3-NHCONH2) = NC(=O)NC=C(N)C(=O)O; ξβ3hOrn = NCCCC(N)CC(=O)*; Dap = NC[CH](N)C(=O)O

Test: qHTS of pediatric cancer cell lines to identify multiple opportunities for drug repurposing: Primary screen for Rh18 cells (AID 1347102); also: nearly all actives have a fitted effect of over 65% in size
Settings: Rh18 rhabdomyosarcoma viability, CellTiter-Glo luminescence, 48 h; series mostly up to 46 µM; activity change, negative = cytotoxic: at the top concentration
Text: Drug repurposing or repositioning has been offered as a strategy for drug development in oncology programs. This approach has special potential for childhood cancers and other rare or orphan diseases, where the expected return on new drug development has been a disincentive to pharmaceuticals.
In this project we exploit the poly-pharmacology of drugs to discover new indications via phenotypic screening of a panel of 19 well-characterized cell lines derived from solid tumors seen in children and adolescents. The goal is to identify approved drugs with previously unrecognized anticancer properties that has the potential to reveal new mechanisms and biological processes involved in carcinogenesis or drug resistance. We employed a titration-based paradigm (quantitative high-throughput screening or qHTS), where all compounds were tested at multiple concentrations for their effect on cell viability. Concentration-response curves (CRCs) were derived directly from the primary screen, and both potency and efficacy values were used to identify compounds with robust bioactivity profiles. We screened the NIH Chemical Genomics Center (NCGC) Pharmaceutical Collection (NPC) and Mechanism Interrogation Plate (MIPE) small molecule collections of approved and investigational compounds against these cell lines; and measured metabolically active cells after 48 hours of compound treatment as a proxy for cell viability.
Assay Submitter: Nathalia J. Martinez, National Center for Advancing Translational Sciences, National Institutes of Health, Rockville, MD, USA; email: natalia.martinez@nih.gov
[1] Shen, M et al. Quantitative high-throughput phenotypic screening of pediatric cancer cell lines identifies multiple opportunities for drug repurposing. Oncotarget 2017 Dec 19;9(4):4758-4772. PMID 29435139.
The cells were obtained from University of North Carolina (UNC), Pediatric Preclinical Testing Program (PPT), and Coriell Institute (CI).
qHTS cell viability assay:
Cells were assayed in growth media at a density of 500-1,000 cells/well. Five microliters of cells were dispensed into 1,536-well, white, solid-bottom, TC-treated plates (Greiner Bio One) using a multidrop dispenser and incubated at 37 degrees C, 5% CO2, under a humidified atmosphere for 5 hours. Twenty-three nanoliters of compounds and controls (neutral control DMSO or positive control bortezomib at final concentration of 2.3 µM) were subsequently transferred by Kalypsys pintool. For primary screens, the MIPE collection was tested at 11-point dilutions (final concentrations range from 0.78 nM to 46 µM) and the NPC collection at 8-point dilutions (final concentrations range from 0.59 nM to 46 µM). Compounds tested in follow-up screens were assayed at 11-point dilutions. Cells were incubated for 48 hours, followed by addition of 3 µL of CellTiter-Glo (Promega). After a 15 min incubation at room temperature, samples were analyzed for luminescence intensity using a ViewLux High-throughput CCD imager equipped with clear filters.
% is scaled to controls: 0 for no effect and ±100 for the full control effect; potency is read from the fitted curve at half-maximal effect.

| SMILES | activity change, negative = cytotoxic | Potency |
| --- | --- | --- |
| CC(=O)OC[C@H]1O[C@@H](OC(C)=O)[C@H](OC(C)=O)[C@@H]1OC(C)=O | 11.5% (inactive) | – |
| Cn1c(=O)c2c(ncn2CC(=O)O)n(C)c1=O | 22.6% (inactive) | – |
| Cc1coc2ccccc2c1=O | 0.107% (inactive) | – |
| CCCCCC[C@@H](CCC)C(=O)O | 11.6% (inactive) | – |
| CCCC(=O)O[C@]1(C(=O)CC)CC[C@H]2[C@@H]3CCC4=CC(=O)CC[C@]4(C)[C@H]3[C@@H](O)C[C@@]21C | -8.35% (inactive) | – |
| C[C@@H](C1=C(CCN(C)C)Cc2ccccc21)c1ccccn1 | -10.4% (inactive) | – |
| CCn1ccc(NS(=O)(=O)c2ccc(N)cc2)nc1=O | 13% (inactive) | – |
| CCOC(=O)CN1CCCC1=O | 10.9% (inactive) | – |
| Nc1ccc(C(=O)N2CC3CC(CN(Cc4ccccc4)C3)C2)cc1 | 14.3% (inactive) | – |
| Nc1c(I)cc(I)c(C(=O)N(CCC(=O)O)c2ccccc2)c1I | 3.77% (inactive) | – |
| CCCC(=O)Nc1ccc(O)c(C(C)=O)c1 | 15.5% (inactive) | – |
| CC(C)=CCNc1ncnc2c1ncn2[C@@H]1O[C@H](CO)[C@@H](O)[C@H]1O | – | 2.66 µM (active) |
| O=C(c1ccccc1)c1ccccc1 | 12.7% (inactive) | – |
| N#CSCC(=O)O | 5.7% (inactive) | – |
| CC(C)(c1ccc(O)cc1)c1ccc(O)cc1 | 14.8% [at 92.7 µM] (inactive) | – |
| O=c1[nH]sc2cc(Cl)ccc12 | – | 18.8 µM (active) |
| CC(C)CCCC(C)NCCC(C)C (stereo not given) | 10.2% (inactive) | – |
| O=C(COCCOCCOCC(=O)Nc1c(I)cc(I)c(C(=O)O)c1I)Nc1c(I)cc(I)c(C(=O)O)c1I | 21.2% (inactive) | – |
| O=C(CS(=O)Cc1ccco1)NC/C=C\COc1cc(CN2CCCCC2)ccn1 (stereo not given) | 16.5% (inactive) | – |
| CCCCOC(=O)CCCCCCCCC(=O)OCCCC | 12.1% (inactive) | – |

| SMILES | activity change, negative = cytotoxic | Potency |
| --- | --- | --- |
| C[C@@H]1C[C@H]2[C@@H]3CCC4=CC(=O)C=C[C@]4(C)[C@@]3(F)[C@@H](O)C[C@]2(C)[C@@]1(O)C(=O)COC(=O)c1ccncc1 | 10.5% (inactive) | – |
| Nc1ccc(C(=O)OCC(O)CO)cc1 (stereo not given) | 9.32% (inactive) | – |
| CN1N=C(C(N)=O)CCC1=O | 1.15% (inactive) | – |
| Brc1ccccc1-c1ccccc1 | 17% [at 92.7 µM] (inactive) | – |
| Cc1ccccc1N1CCN(CCc2nnc3n2CCCC3)CC1 | 10.8% (inactive) | – |
| C/C(=C1\CCOC(=O)S1)N(C=O)Cc1cnc(C)nc1N | 9.86% (inactive) | – |
| O=C(O)CCCC[P+](c1ccccc1)(c1ccccc1)c1ccccc1 | 9.08% (inactive) | – |
| NCCCC(N)CC(=O)NCC1NC(=O)C(CO)NC(=O)C(N)CNC(=O)C(C2CCN=C(N)N2)NC(=O)C(=CNC(N)=O)NC1=O (stereo not drawn) (H-[Dap]S[Dap](ξβ3hOrn)[ΔAla(3-NHCONH2)][X10]; lactam 1-C; configuration not given here) | 6.67% [at 0.597 µM] (inactive) | – |
| NS(=O)(=O)c1cc(C(=O)NN2C[C@H]3[C@H]4CCC(C4)[C@H]3C2)ccc1Cl | 10.4% (inactive) | – |
| O=C(O)/C=C(\CC(=O)O)C(=O)O | 15.1% (inactive) | – |
| C/C(=N\O)[C@@H](C)NCC(C)(C)CN[C@H](C)/C(C)=N/O | 4.83% (inactive) | – |
| CCCCN(CCCC)C(C(N)=O)c1ccc(OC)cc1 (stereo not given) | 0.14% (inactive) | – |
| CC(C)C(C)(C)C(C)(C)C(C)(C)S | 22% [at 92.7 µM] (inactive) | – |
| O=C(O)C1CCC1 | 16.9% (inactive) | – |
| CCCC(CCC)(C(=O)OCC)C(=O)OCC | 1.42% (inactive) | – |
| CC1c2ccccc2CN1NC(=O)c1ccc(Cl)c(S(N)(=O)=O)c1 (stereo not given) | 6.5% (inactive) | – |
| Cc1nc(C2CCCCC2)c(-c2ccc(S(N)(=O)=O)c(F)c2)o1 | -12% (inactive) | – |
| Nc1nnnn1-c1ccccc1 | 8.19% (inactive) | – |
| Cc1nc([N+](=O)[O-])cn1-c1ccc([N+](=O)[O-])cc1 | 10.4% (inactive) | – |
| CC(C(=O)O)c1ccc(/C=C2\CCCCC2=O)cc1 (stereo not given) | 14.9% (inactive) | – |
